Screens (PubChem BioAssay)
PNC assembly inh: inhibitors of perinucleolar compartment assembly. PC3M PTB-GFP, PNC prevalence imaging, 16 h; active compounds read low. activity change (PNC), negative = inhibition, % at 10 µM. hit rate 3.1% among 140,000. AID 2417;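 active means readout at or below -70, meaning at least 70% loss of cells showing the perinucleolar compartment, a nuclear body marking cancer cells; inconclusive means readout between -30 and a set limit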;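 further: plate controls were DMSO wells for no effect and camptothecin positive control wells for full effect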
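Compounds are pinned in duplicate onto adhered PC3M cells stably expressing GFP-tagged PTB and incubated 16 h at 37 C. Cells are then fixed, nuclei stained with Hoechst, and PNC-positive cells counted.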
ALDH1A1 block: blocks purified human ALDH1A1 activity; hit rate 7.3% among 220,000; Potency, µM (titrated, usually from 75.3 µM), for inactives: top-dose activity, negative = inhibition, hits mostly inhibitors; Purified ALDH1A1, NADH fluorescence, propionaldehyde substrate; P00352;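 further: potency means the concentration at half of the fitted maximal effect; plate controls were no enzyme wells and a reference inhibitor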
HPGD block: inhibitors of human 15-hydroxyprostaglandin dehydrogenase (HPGD); purified HPGD, NADH fluorescence kinetic, PGE2 substrate; Potency, µM, for inactives: at the highest dose activity change, negative = inhibition, hits mostly inhibitors; hit rate 4.3% among 150,000; AID 894; further: potency means the concentration at half of the fitted maximal effect
Target sequence (P15428 whole entry, looked up): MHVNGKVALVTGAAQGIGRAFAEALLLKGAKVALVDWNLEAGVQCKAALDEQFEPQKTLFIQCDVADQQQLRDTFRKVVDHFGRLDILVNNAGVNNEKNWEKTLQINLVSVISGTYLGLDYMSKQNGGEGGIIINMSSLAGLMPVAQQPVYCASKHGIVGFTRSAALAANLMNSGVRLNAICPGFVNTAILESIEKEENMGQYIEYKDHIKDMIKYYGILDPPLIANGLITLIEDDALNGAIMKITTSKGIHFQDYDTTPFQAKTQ
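NADH formation kinetics: reaction with 30 uM PGE2 and 1 mM NAD+ (final), 20 nM enzyme, Tris-HCl pH 8 with Tween 20, after 15 min compound preincubation at room temperature. Fluorescence change, last versus first of five reads.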
JMJD2E inh: inhibitors of human JMJD2E histone demethylase | B2RXH2 | JMJD2E catalytic domain, FDH-coupled NADH fluorescence (FDH is formaldehyde dehydrogenase) | Potency, µM (highest dose often 57.1 µM), for inactives: at the highest dose activity change, negative = inhibition, actives largely listed as inhibitors | hit rate 1.6% among 230,000;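 further: potency means the concentration at half of the fitted maximal effect; 0% = wells with enzyme and -100% = buffer wells without enzyme; nearly all actives have a fitted effect of over 50% in size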
Target sequence (B2RXH2 1-337 limits assumed): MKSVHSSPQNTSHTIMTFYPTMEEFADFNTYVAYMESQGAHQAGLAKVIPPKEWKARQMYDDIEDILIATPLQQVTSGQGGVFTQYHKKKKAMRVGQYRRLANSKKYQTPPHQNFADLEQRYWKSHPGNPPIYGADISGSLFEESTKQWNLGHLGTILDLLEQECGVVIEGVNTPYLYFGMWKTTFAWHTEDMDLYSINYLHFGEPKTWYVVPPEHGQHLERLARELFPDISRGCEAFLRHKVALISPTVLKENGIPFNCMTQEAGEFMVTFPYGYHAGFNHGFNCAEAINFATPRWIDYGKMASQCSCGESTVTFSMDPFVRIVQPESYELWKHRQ
The depositor's hits bear a star; ? = inconclusive; . = no result given; [ ] = dose if it differs, or a comment. Shown are actives, neighbours in structure and some others; about 11% of the full set was active somewhere. Unless noted, the call rests on the fitted dose curve; in most records, active means well fitted inhibition curve with a large enough effect (not every such curve was filed as active); inconclusive means small, poorly fitted or top-dose-only effect, or another doubt; inactive means no such curve, though single readings can be large or run the other way. Unless noted, on the % scale 0 is the no-effect control and ±100 the full control effect.

SMILES	PNC assembly inh	ALDH1A1 block	HPGD block	JMJD2E inh
CSC(=NC#N)N1CCN(c2ccccn2)CC1	.	18µM*	.	-2%
Clc1nc2ccccc2nc1Cl	.	-10%	-10%	.
Cc1ccc(Cn2c(SCC(C)C)nc3c2c(=O)[nH]c(=O)n3C)cc1	?	28µM*	20µM*	-3%
Cc1cc(C)nc(N2CCCC(C(=O)NC(C)C)C2)n1 (stereo not given)	.	-6%	.	?
COC(=O)c1ccc(C(NC(=O)OCc2ccccc2)/C(C)=C/[C@@H](C)C(=O)NCCO)cc1 (stereo not given in full)	.	?	-13%	-10%
O=C(CCS(=O)(=O)c1cccc2nsnc12)N1CCN(Cc2ccc3c(c2)OCO3)CC1	-13	?	-5%	-4%
CCOc1ccc(C(C)=O)cc1CSc1nc(C)cc(C)n1	.	4µM*	.	-2%
O=C(NC(=S)Nc1ccc(S(=O)(=O)Nc2nccs2)cc1)c1cccnc1	.	?	.	-4%
COc1ccc(Oc2c(C=O)c3ccccc3n2C)cc1	100	-7%	32µM*	4%
COC(=O)c1ccc(C(NC(=O)OCc2ccccc2)/C(F)=C/[C@@H](C)C(=O)NCc2cc(C)on2)cc1 (stereo not given in full)	.	-5%	-10%	1%
CC(=NC1CCCCC1)c1ccccc1O	.	?	-7%	.
CCCCN(C)C(=O)C1CCN(Cc2ccc(OCc3ccccc3)cc2)CC1	18	-13%	-6%	?
O=C(O)C1Cc2ccccc2CN1C(=O)CCl (stereo not given)	.	?	.	-24%
COc1ccc(C(=O)c2cc([N+](=O)[O-])ccc2N2CCOCC2)cc1	-84*	-10%	-14%	6%
O=C(NCc1ccco1)c1nc2c(nnn2Cc2cccc(Cl)c2)c(=O)[nH]1	57	28µM*	0.35µM*	2%
O=C(CN1CCCC1)Nc1ccc(Oc2ccc(NC(=O)CN3CCCC3)cc2)cc1	2	-15%	25µM*	-2%
CCOC(=O)Cn1nc(C)c(NC(=O)c2ccc(Cl)c([N+](=O)[O-])c2)c1C	.	-4%	.	0%
CCCOc1ccc(C(=O)NCCC(=O)NCCCC(=O)O)cc1	.	.	.	1%
C=CCN1C(=O)CSc2ccc(C(=O)NCc3ccco3)cc21	12	22µM*	-15%	-3%
CC1=C([N+](=O)[O-])C(c2cccc(Br)c2)C2=C(N1)c1ccccc1C2=O (stereo not given)	-83*	?	16µM*	-11%
O=C(CCN1CCCCC1)NNC(=S)NC(=O)c1ccc(Br)cc1	.	28µM*	.	-1%
O=C(CCl)NC(Cc1ccccc1)c1ccccc1 (stereo not given)	.	1.4µM*	.	-3%
COc1ccc(-n2c(Cc3cccn3C)nnc2SCC(=O)Nc2ccc3c(c2)OCCO3)cc1	17	1µM*	-19%	1%
COC(=O)c1ccc(CSc2ncnc3c2nnn3-c2ccc(F)cc2)o1	-26	-13%	7.1µM*	-1%
Cc1ccc(CNC(=O)C23CN(Cc4ccccc4)CC2C(c2ccc([N+](=O)[O-])cc2)=NO3)cc1 (stereo not given)	?	?	-14%	-3%
SMILES	PNC assembly inh	ALDH1A1 block	HPGD block	JMJD2E inh
CCOC(=O)N=Nc1c(O)n(CC(=O)OC)c2ccccc12	.	7.1µM*	.	-13%
CCOC(=O)C1=C(C)NC(=S)N(C(C)=O)C1c1ccccc1 (stereo not given)	?	25µM*	-19%	-3%
COc1cccc(-c2ccc(=O)n(CC(=O)Nc3ccc(C(=O)N4CCCC4)cc3)n2)c1	32	?	13µM*	1%
N#Cc1cc2c(nc1SCc1ccccc1)CCCCC2	-1	8%	-8%	4%
O=S(=O)(Nc1nc(CN2CCOCC2)nc2sc3c(c12)CCCC3)c1cc(F)ccc1F	11	14µM*	-18%	?
O=C(Nc1cnn(Cc2ccc(Cl)cc2Cl)c1)c1cc(-c2cccs2)on1	-15	?	?	-11%
Cc1ccc(NC2=C/C(=N/S(=O)(=O)c3cccs3)c3ccccc3C2=O)cc1C	-5	3%	-6%	8%
COC(=O)c1ccc(N2CCN(C(C)=O)CC2)c(NC(=O)COc2ccccc2C)c1	.	7.9µM*	.	-6%
COc1ccc(-n2c(=O)c(C)nc3cnc(Nc4ccccc4)nc32)cc1	.	-4%	-6%	.
NNC(=O)c1sccc1OCc1cccc(C(F)(F)F)c1	.	?	.	-4%
O=C(O)CSc1nc(-c2ccc(Cl)cc2)nc2c1oc1ccccc12	-87*	?	16µM*	-4%
CSc1nc(-c2ccc(F)cc2)cc(=O)[nH]1	?	4%	-2%	2%
O=c1cc(N2CCc3ccccc32)[nH]c(=O)n1-c1ccccc1Cl	.	-7%	.	4%
COc1ccc(C2C(C(=O)N3CCCCC3)c3ccccc3C(=O)N2C)cc1 (stereo not given)	6	14µM*	.	-26%
COc1ccc(-c2[nH]nc3c2C(c2ccoc2)C(C#N)=C(N)O3)cc1 (stereo not given)	?	-1%	13µM*	-4%
COc1ccccc1N1CCN(C(=O)CSc2nc(-c3ccco3)cc(C(F)(F)F)n2)CC1	-15	7.9µM*	-26%	-24%
O=C(/C=C/C(=O)N1CCc2ccccc2C1)N1CCc2ccccc2C1	.	.	.	-15%
CNC1C(O)C(O)C(CO)O[C@H]1OC1C(O[C@@H]2C(O)C(O)[C@@H](N=C(N)N)C(O)C2N=C(N)N)OC(C)[C@]1(O)C=O (stereo not given in full)	.	5%	-7%	0%
Cc1cc(C)n2nc(SCCCC(=O)c3ccc(F)cc3)nc2n1	.	4%	.	-7%
COc1ccccc1CN1CCC2(CC1)CCN(C(=O)c1csnn1)CC2	.	-3%	-7%	.
CCOC(=O)[C@]1(CC(=O)O)CCCC1=O	.	2%[13.5 µM]	-9%	.
O=C(NC1CCCCC1)C1CCC(CNS(=O)(=O)c2cccc3nsnc23)CC1 (stereo not given)	2	?	-18%	-4%
O=C1C2C3C=CC(C3)C2C(=O)N1Nc1c(Cl)cc(Cl)cc1Cl (stereo not given)	.	1%	.	8%
CCCCCCSc1nnc2[nH]c(=O)cc(N)n12	13	3%	11µM*	3%
COc1ccc2c(C(=O)CN3CCN(c4ccccc4)CC3)c[nH]c2c1	-22	-6%	-9%	-6%
SMILES	PNC assembly inh	ALDH1A1 block	HPGD block	JMJD2E inh
CCn1c(SCC(=O)Nc2ccccc2OC)nc(O)cc1=O	.	.	.	5%
Cc1ccc(S(=O)(=O)NCc2ccc3c(c2)cc(C)n3C)cc1	?	20µM*	-7%	-15%
Cc1cc([N+](=O)[O-])nn1CCCC(=O)Nc1sc2c(c1C(N)=O)CCC(C)C2 (stereo not given)	-13	?	16µM*	2%
O=C(Nc1ccccc1)N1CCCC2(CCN(S(=O)(=O)c3ccccc3)CC2)C1	.	?	-1%	.
COc1ccc(N2C(=O)C(Cl)=C(Nc3ccccc3O)C2=O)cc1	?	16µM*	14µM*	-5%
COc1cccc(C2C3=C(CCCC3=O)Nc3[nH]n(-c4ccccc4)c(=O)c32)c1 (stereo not given)	.	6%	.	3%
Cc1ccc(/C=N/n2c(-c3cccs3)n[nH]c2=S)cc1	60	?	4.5µM*	-24%
Cc1ccc(/C=N/c2sc3c(c2C#N)CCCCC3)o1	7	?	-14%	2%
CS(=O)(=O)N1CCCC(C(=O)Nc2ccc(F)cc2F)C1 (stereo not given)	.	13%	.	5%
